This note sets out measurements from PubChem BioAssay (NCI).

About 83,000 compounds went through this panel and 20% of them were active in at least one assay; those are over-represented in the sample as a whole.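 Compound tested at a single concentration for 48 hours in 96-well plates; a percent growth value below 10 was scored as active.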 A number with no mark means an inactive call. The source made the active and inactive calls.

The subject of this assay is HL-60(TB) leukemia. Briefly: NCI-60 one-dose screen, 48 h (100 = growth as untreated, 0 = no growth, -100 = all killed). Conditions: 10 µM unless noted.
On to `COc1cc(-c2nc3sccn3c2-c2ccnc(NCCNS(=O)(=O)c3ccccc3)n2)ccc1F`, for which the growth was 60.2%.
Under `CNC(=O)c1cc(Oc2ccc3nc(NC(=O)c4cc(C(F)(F)F)cc(C(F)(F)F)c4)sc3c2)ccn1` stands -12.8% (active).
Under `CCN(CC)CCCC(C)Nc1ccnc2ccc(Oc3ccccc3)cc12` (stereo not drawn) stands 72.6%; under `CCN(CC)c1ccc(/C=C2\SC(=O)C(Nc3nnc(-c4cccnc4SCc4ccccc4)o3)C2=O)cc1` (stereo not drawn), 19.4%; under `COC(=O)C1C2CC3c4[nH]c5cc(OC)ccc5c4CCN3CC2CC(OC2CCCCO2)C1OC` (stereo not drawn), 98.7%.
Regarding `O=S(=O)(NCCNc1nccc(-c2c(-c3ccc(F)c(O)c3)nc3sccn23)n1)c1ccc(F)cc1`, the growth was 12.7%.
Under `CC/C=C\C[C@@H]1C/C=C2/C(=O)C=C[C@H]2C/C=C\CCCC(=O)O1` stands -26% (active); under `Clc1ccc(C2CC(c3cccc(Nc4ccncc4)c3)=NN2c2ccc(Cl)cc2)cc1` (stereo not drawn), -45.3% (active).
On to `COc1ccc(C2=NN3C(C2)c2cc(Br)ccc2OC3c2ccncc2)cc1` (stereo not drawn), for which the growth was 93.5%.
The figure for `COc1cc2c(cc1-c1c(C)noc1C)ncc1nc(CN3CCOCC3)n([C@H](C)COC(F)F)c12` is 21.7%; for `Cc1ccc(S(=O)(=O)c2nc(-c3ccccc3)oc2S(C)=O)cc1` (stereo not drawn) it is -47.4% (active); for `O=S1(=O)CCC(N(/N=C/c2ccco2)c2ccccc2)C1` (stereo not drawn) it is 100%.
The figure for `CC/C(Cc1ccccc1)=C(\c1ccc(OCCCN(C)C)cc1)c1ccc(OC(=O)NCc2ccccc2)cc1` is 57.2%.
